Measurements reported in PubChem BioAssay (NCATS).
Active and inactive are the calls of the source. How the calls were made is not given here.

system: HIV-1 nucleocapsid protein NCp7 (binding to TG oligonucleotide); test: HIV Nucleocapsid (AID 346); conditions: HIV-1 NC / fluorescein-TGTGTGTG probe, fluorescence polarization;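 further: potency is for inhibitors that block NC binding and lower polarization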
Summary of the method: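 Fluorescence polarization readout: labelled TG4xF oligo (10 nM) with 100 nM nucleocapsid protein, high-salt (250mM NaCl) Hepes pH 7.5 buffer containing zinc and fresh reducing agents. Compounds added by pin tool; incubation 1 hr, room temperature.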
Potency means the concentration at half of the fitted maximal effect.

Row | SMILES | Potency
1 | COc1cccc(Nc2ncc3ncc(=O)n(CCC#N)c3n2)c1 | > 20 µM (inactive)
2 | COc1cccc(Cn2c(=O)c(-c3cn(C)c4ccccc34)nc3cncnc32)c1 | > 20 µM (inactive)
3 | Clc1ccccc1-c1nc(Nc2ccncc2)c2ccccc2n1 | > 20 µM (inactive)
4 | COc1ccccc1-c1nc(N2CCN(C)CC2)c2ccccc2n1 | > 20 µM (inactive)
5 | COc1ccc(-n2c(=O)c(-c3cn(C)c4ccccc34)nc3cnc(OC)nc32)cc1 | > 20 µM (inactive)
6 | Cc1nc2cnc(Oc3cccc(Cl)c3)nc2n(C2CC2)c1=O | > 20 µM (inactive)
7 | CC(C)NC(=O)N1CC[C@@]2(CCCN(C(=O)c3cccc(F)c3)C2)C1 | > 20 µM (inactive)
8 | CN(C)c1ncc2nc(-c3ccc(Cl)cc3)c(=O)n(Cc3ccc(F)cc3)c2n1 | > 4 µM (inactive)
9 | COCC(=O)N1CCC2(CCCN(Cc3ccccc3)C2)CC1 | > 20 µM (inactive)
10 | Cn1cccc1C(=O)N1CCC2(CCCN(c3ncccn3)C2)CC1 | > 20 µM (inactive)
11 | Clc1ccccc1-c1nc(-n2ccnc2)c2ccccc2n1 | > 20 µM (inactive)
12 | CS(=O)(=O)Nc1cccc(-c2nc(NCc3ccccc3)c3ccccc3n2)c1 | > 20 µM (inactive)
13 | CC(=O)N1CCC2(CCCN(Cc3cc(C(F)(F)F)cc(C(F)(F)F)c3)C2)CC1 | > 20 µM (inactive)
14 | O=C(c1csnn1)N1CCC2(CC1)CCN(c1ccccn1)CC2 | > 20 µM (inactive)
15 | COc1ccc(-c2nc3cnc(Nc4ccccc4)nc3n(C[C@H]3CCCO3)c2=O)cc1 | > 20 µM (inactive)
16 | COCC(=O)N1CCC2(CC1)CN(c1ccccc1)C2 | > 20 µM (inactive)
17 | O=C(Nc1ccccc1)N1CC[C@@]2(CCCN(C(=O)c3csnn3)C2)C1 | > 20 µM (inactive)
18 | Cn1cccc1C(=O)N1CCC2(CC1)CN(C(=O)Nc1cccc(C#N)c1)C2 | > 20 µM (inactive)
19 | COc1ccc(NC(=O)N2CCC3(CC2)CCN(C(=O)c2cc(C(F)(F)F)cc(C(F)(F)F)c2)CC3)cc1 | > 20 µM (inactive)
20 | Cn1cc(-c2nc3cncnc3n(Cc3ccccc3Cl)c2=O)c2ccccc21 | > 20 µM (inactive)

Row | SMILES | Potency
21 | O=S(=O)(c1ccccc1)N1CCC2(CC1)CN(Cc1ccccc1)C2 | > 20 µM (inactive)
22 | COc1cccc(Cn2c(=O)c(C)nc3cnc(N4CCOCC4)nc32)c1 | > 20 µM (inactive)
23 | CN(C)Cc1ccccc1-c1nc(N(C)Cc2ccco2)c2ccccc2n1 | > 20 µM (inactive)
24 | CC(=O)N1CCC2(CCN(Cc3nccs3)CC2)CC1 | > 20 µM (inactive)
25 | O=C(c1cnccn1)N1CCC[C@@]2(CCN(c3ncccn3)C2)C1 | > 20 µM (inactive)
26 | CCNc1ncc2ncc(=O)n(C)c2n1 | > 20 µM (inactive)
27 | COCCn1c(=O)c(-c2cccs2)nc2cnc(N3CCNCC3)nc21 | 13 µM (inactive)
28 | Cc1noc(C)c1C(=O)N1CCC2(CCCN(C(=O)Nc3ccccc3)C2)CC1 | > 20 µM (inactive)
29 | O=C(c1ccncc1)N1CCC2(CCCN(c3ccccc3)C2)CC1 | > 20 µM (inactive)
30 | COc1ccccc1-c1nc(NC2CC2)c2ccccc2n1 | > 20 µM (inactive)
31 | CN(C)c1ccc(-c2nc(NCc3cccnc3)c3ccccc3n2)cc1 | > 20 µM (inactive)
32 | COc1ccc(CNc2ncncc2-c2ccc(C(=O)N(C)C)cc2)c(OC)c1 | > 20 µM (inactive)
33 | COCCn1c(=O)c(-c2cc(F)cc(F)c2)nc2cnc(OC)nc21 | > 20 µM (inactive)
34 | c1ccc(Nc2nc(-c3ccc4c(c3)OCO4)nc3ccccc23)cc1 | > 20 µM (inactive)
35 | O=C(c1cnccn1)N1CCC2(CC1)CN(Cc1ccccc1)C2 | > 20 µM (inactive)
36 | Cc1cnc(CNc2cc(-c3cccc(C#N)c3)ncn2)cn1 | > 20 µM (inactive)
37 | COc1ccc(-n2c(=O)c(C)nc3cnc(OC)nc32)cc1 | > 20 µM (inactive)
38 | Cn1cccc1C(=O)N1CCC[C@@]2(CCN(C(=O)Nc3cccc(C#N)c3)C2)C1 | > 20 µM (inactive)
39 | CN(C)c1ncc2nc(-c3ccc(F)cc3)c(=O)n(CCc3ccccc3)c2n1 | > 20 µM (inactive)
40 | c1ccc(CNc2ccnc(-c3cccnc3)n2)cc1 | > 20 µM (inactive)
